# Reference: PubChem BioAssay AID588856 (National Center for Advancing Translational Sciences (NCATS), 2011)
# The campaign covered roughly 410,000 compounds. About 3,100 (0.76%) were called active. Where a call stands in place of a potency, no number is given. The call rests on the fitted dose curve; in most records, active means well fitted cell-killing curve with a large enough effect; inactive means no such curve, though single readings can be large or run the other way. For the sample, actives were picked, then their nearest neighbours and some compounds at random.
# Test: qHTS for Inhibitors of TGF-b: Cytotox Counterscreen
# Settings: HepG2 CAGA-GFP viability, ATP luminescence, 18 h; series mostly up to 46.1 µM
# Summary of the method: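 CellTiter-Glo luminescence gave cytotoxicity after 18 hours at 37 degrees C. The cells were HepG2 CAGA-GFP in 1% FBS DMEM, stimulated with 500 pg/mL TGF-beta after compound addition. %Activity was normalised to no-cell wells (complete cell-killing) and DMSO (no toxicity), and curves were fitted and classified.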
# Potency means the concentration at half of the fitted maximal effect.
row,Structure (SMILES),Potency
1,Cc1cccc(NC(=O)CCn2c(=O)oc3ccccc32)c1,inactive
2,CC(C)c1nnc(NC(=O)COC(=O)/C=C/c2ccc([N+](=O)[O-])cc2)s1,inactive
3,Cc1ccc(F)cc1S(=O)(=O)N1CCC(c2nc3ccccc3s2)CC1,inactive
4,O=C(CSc1nc(=O)[nH]c2c1CCCC2)Nc1cc(C(F)(F)F)ccc1Cl,inactive
5,CC(C)(C)c1ccc(C(=O)C[N+]2(C)CCCc3ccccc32)cc1 (configuration not stated),inactive
6,Cc1cccc(NC(=O)N2CCC(CN3CCc4ccccc4C3)CC2)c1C,inactive
7,COc1ccc(-c2cc(C(=O)NCc3cc(OC)c(OC)c(OC)c3)[nH]n2)cc1,inactive
8,NC(N)=N/N=C/c1ccc(OCc2ccc(Cl)cc2Cl)cc1,14.1 µM (active)
9,Cc1ccc(C=O)cc1Cl,inactive
10,N#Cc1ccc[n+](CC(=O)c2ccc(O)c(O)c2)c1,inactive
11,CCc1ccc(OCCCn2c(CCCNC(=O)C3CCCCC3)nc3ccccc32)cc1,inactive
12,CCc1nnc(NC(=O)CCN(c2ccc(C)cc2)S(=O)(=O)c2ccccc2)s1,inactive
13,O=C(Nc1ccccc1C(F)(F)F)c1nc(S(=O)(=O)Cc2ccccc2F)ncc1Cl,inactive
14,Cc1ccccc1Cn1c2ccccc2c2cnn(CC(=O)NCc3ccco3)c(=O)c21,inactive
15,CCOC(=O)Nc1ccc2c(c1)N(C(=O)CN1CCN3CCCC3C1)c1ccccc1CC2 (configuration not stated),inactive
16,COCCNC(=O)c1ccc2c(c1)N(Cc1cccc(Cl)c1)C(=O)c1ccccc1S2(=O)=O,inactive
17,CCOc1ccc(C(=O)Nc2ccc3nc4c(c(Nc5ccccc5OC)c3c2)CCCC4)cc1,inactive
18,COc1ccccc1-c1nnc(SCC(N)=O)o1,inactive
19,O=C(Nc1ccc(Br)cn1)c1ccc([N+](=O)[O-])o1,17.8 µM (active)
20,CC1(C)Cc2ccccc2-c2c[nH]c(=O)n21,inactive
21,O=C(c1cccc(Br)c1)N1CCN(Cc2cc(=O)n3nc(-c4ccccc4)sc3n2)CC1,inactive
22,O=C(Cn1ncn2nc(-c3cccs3)cc2c1=O)NCc1cccc(Br)c1,inactive
23,CCOc1ccccc1CNC(=O)c1ccc2c(c1)nc1n2CCC(C)C1 (configuration not stated),inactive
24,COc1ccc(C(CCN2CCOCC2)c2c(OC)cc(OC)c3c2OC(=O)CC3c2ccc(OC)cc2)cc1 (configuration not stated),inactive
25,Cc1ccc(C)c(N2CCN(Cc3nnc(-c4ccccc4)o3)CC2)c1,inactive

row,Structure (SMILES),Potency
1,Cc1ccc(S(=O)(=O)Oc2ccc(/C=N/NC(=O)c3c(Cl)cnn3C)cc2)cc1,inactive
2,O=C(/C=C/c1cn(CC(O)CN2CCc3ccccc32)c2ccccc12)c1ccc(Br)cc1 (configuration not stated),inactive
3,O=C(Nc1ccc2c(c1)OCO2)c1cc(-c2cccc(Cl)c2)on1,inactive
4,CN(Cc1ccccc1)CC(O)COc1ccc(CNCc2cc3ccccc3s2)cc1 (configuration not stated),11.2 µM (active)
5,O=C(CCOc1ccccc1)N(Cc1cccnc1)c1nc2ccc(Cl)cc2s1,inactive
6,CN(C)Cc1cn(-c2ccccc2)nc1-c1ccccc1,inactive
7,Cc1nc(SCC(=O)Nc2ccc(C(=O)O)cc2)n[nH]1,inactive
8,Cc1nnc2n1N=C(c1ccc3c(c1)NC(=O)CO3)CS2,inactive
9,CCOC(=O)c1c(S(=O)(=O)N2CCC(C(=O)NCc3ccccc3OC)CC2)c(C)n(C)c1C,inactive
10,O=C(Cn1nc(Cc2cccnc2)c2ccccc2c1=O)N1CCN(c2ccccc2F)CC1,inactive
11,COc1ccc(CCNC(=O)c2cnc3sc(N4CCCCCC4)nn3c2=O)cc1OC,inactive
12,NC(Cc1ccc(F)cc1)c1csc(Nc2nncc3ccccc23)n1 (configuration not stated),15.8 µM (active)
13,CCN1CCN(c2cc(C)c3cc(NC(=O)c4cc(Cl)ccc4OC)ccc3n2)CC1,11.2 µM (active)
14,Cc1nn(C)c2c1c(C(F)(F)F)cc(=O)n2C(C)C(=O)NCc1ccc(Cl)cc1 (configuration not stated),inactive
15,O=C1CN(Cc2ccccc2)S(=O)(=O)c2ccccc21,inactive
16,COc1ccc(C)cc1Nc1nc2ccccc2c2nnc(C)n12,inactive
17,OC(CBr)CN1CCCCC1 (configuration not stated),inactive
18,COc1ccc(C(=O)Nc2ccc3nc(N4CCCCC4)cc(C)c3c2)cc1OC,inactive
19,COc1ccc(C(=O)NC(Cc2ccc(OC(=O)c3ccc(OC)cc3)cc2)C(=O)O)cc1 (configuration not stated),inactive
20,OCCNc1nc(Nc2ccc(Cl)c(Cl)c2)nc2ccccc12,12.6 µM (active)
21,O=C(CSc1nc(Nc2ccccc2)nc(N2CCOCC2)n1)Nc1cc(Cl)ccc1O,6.31 µM (active)
22,COc1cccc(CC2(CO)CCN(Cc3cnc(-c4cccc(C)c4)nc3)CC2)c1,inactive
23,CN(Cc1ccccc1)c1ncnc2onc(-c3ccc(F)cc3)c12,inactive
24,Cc1cc(C)c2sc(NC(=O)c3ccc(S(=O)(=O)N4CCCC4)cc3)nc2c1,inactive
25,CCC(C)N(c1ccc(/C=C/c2ccnc3ccccc23)cc1)C(C)CC (configuration not stated),inactive

row,Structure (SMILES),Potency
1,CC(C)c1ccc2c(c1)c(SC(C)(C)C)c(CC(C)(C)C(=O)O)n2Cc1ccc(Cl)cc1,10 µM (active)
2,O=C(Nc1ccccc1Cl)N1CCC(CN2CCCC2)CC1,inactive
3,CCc1ccc2nc(N(CCCN(C)C)C(=O)c3ccc4c(c3)OCCO4)sc2c1,11.2 µM (active)
4,CCn1c(=O)c2cc(C(=O)NCCc3ccc(Cl)cc3)sc2c2ccccc21,inactive
5,CCOC(=O)c1c(-c2ccc(C)cc2C)csc1NC(=O)CSc1nnnn1C,inactive
6,CCOC(=O)c1ccc(NC(=O)CC2C(=O)N(c3ccccc3)C(=O)N2Cc2cccs2)cc1 (configuration not stated),inactive
7,CCCN1C(=O)C(O)(CC(=O)c2ccc(CC)cc2)c2cc(Br)ccc21 (configuration not stated),inactive
8,CCOC(=O)C1CCC(CN(Cc2ccc(OC)cc2)S(=O)(=O)c2ccc(F)c(C(=O)Nc3cc(C)ccc3C)c2)CC1 (configuration not stated),inactive
9,CCOc1cccc(C(=O)Nc2nnc(S(=O)(=O)N(C)c3ccc(C)cc3)s2)c1,inactive
10,CCCn1c(SCC(=O)c2ccc3c(c2)OCCO3)nnc1C(C)C,10 µM (active)
11,Cc1ccc(C)c(S(=O)(=O)n2nc(C)c(S(=O)(=O)N3CCC(C)CC3)c2C)c1,inactive
12,O=C(NC(c1ccc(-c2ccccc2)cc1)c1cnccn1)C1CCN(CCOc2ccc(Cl)cc2Cl)CC1 (configuration not stated),inactive
13,Cc1nc2c(OCc3ccc(Cl)cc3)cccn2c1N(C)Cc1cccs1,inactive
14,CCc1nc2ccc(C(=O)Nc3ccc(OC)c(OC)c3)cn2c1N(C)C(=O)c1cccc(OC)c1,inactive
15,O=C(CSc1nc2nccnc2c(=O)n1CCc1c[nH]c2ccccc12)Nc1ccccc1F,inactive
16,Cc1ccc(N(Cc2ccccc2O)C(=O)c2ccccc2F)cc1,inactive
17,NC1=CC(=O)C(=O)c2cccnc21,6.31 µM (active)
18,CC(=O)Nc1c(C)nn(-c2ccccc2)c1N1CCC(C(=O)Nc2cc(Cl)ccc2C)CC1,inactive
19,Cc1nnnn1/C(=C\c1ccccc1)C(=O)OCC(=O)N1CC2(C)CC1CC(C)(C)C2 (configuration not stated),7.94 µM (active)
20,Cc1cccc(NC(=O)Cn2c(=O)n(CCC(C)C)c(=O)c3cccnc32)c1,inactive
21,Cc1cccc(NC(=O)c2ccc([N+](=O)[O-])o2)c1,22.4 µM (active)
22,COc1cc(C(=O)N2CCC(c3ccncc3)CC2)cc(OC)c1OC,inactive
23,CCOCCCNC(=O)c1cn(CC)c2ccc(S(=O)(=O)N3CCc4ccccc4C3)cc2c1=O,inactive
24,CCCCN1C(N)=NC[C@@H]1CC1CCCCC1,inactive
25,CCOC(=O)c1c(NC(=O)/C(C#N)=C/c2ccccc2)sc2c1CCC2,inactive

row,Structure (SMILES),Potency
1,COc1cc(-c2cc3n(C)c(C)c(CCC(=O)Nc4ccc(F)cc4)c(=O)n3n2)cc(OC)c1OC,inactive
2,CCCCCCCCCCOC(=O)Cn1c(COc2cccc(OC)c2)[n+](C)c2ccccc21,20 µM (active)
3,Cc1cc(C)cc(NS(=O)(=O)c2ccc(Oc3ncc(C(F)(F)F)cc3Cl)cc2)c1,12.6 µM (active)
4,CN(C)c1ccc(/C=C2\C=Cc3ccccc32)cc1Br,inactive
5,COc1ccc(-c2nc3cc(C)ccn3c2NC2CCCCC2)cc1SC1CCCCC1,inactive
6,COc1ccc(CCN2C(=O)c3[nH]nc(-c4ccccc4O)c3C2c2ccc(C)cc2)cc1OC (configuration not stated),inactive
7,CCN(CC)CCNC(=O)Cn1ncc2c3ccccc3n(Cc3ccccc3C)c2c1=O,15.8 µM (active)
8,O=C(/C=C/Sc1ncn[nH]1)c1ccc(Cl)cc1,12.6 µM (active)
9,CC(C)(C)OC(=O)N1CCC(c2c(C(=O)NCc3ccccn3)cnn2-c2ccc(F)cc2)CC1,inactive
10,C=COC(=O)N1CCN(/[N+]([O-])=N/Oc2ccc([N+](=O)[O-])cc2[N+](=O)[O-])CC1,inactive
11,Cc1cccc(N2CCN(C(=O)c3ccc(Nc4nc5ccccc5n5nnnc45)cc3)CC2)c1C,inactive
12,CCOC(=O)Cn1c(=O)n(-c2ccccc2OC)c2nc(-c3cccc(F)c3)nc(C(N)=O)c21,inactive
13,CCOc1ccc(N(Cc2ccccc2)C(=O)c2nc(SCC)ncc2Cl)cc1,inactive
14,CCCc1nc2scc(-c3ccc(C)cc3)c2c(=O)n1N,inactive
15,CCN1CCCC1CNC(=O)c1ccc2c(c1)NC(=O)/C(=C\c1ccccc1F)S2 (configuration not stated),15.8 µM (active)
16,COc1ccc(CNC(=O)C(Cc2ccccc2)n2cccc2)cc1 (configuration not stated),inactive
17,CC(C)c1ccc2oc(-c3cc(NC(=O)c4cccs4)ccc3Cl)nc2c1,inactive
18,COc1cc(NC(=O)CCn2nc(C)cc2C)cc(OC)c1OC,inactive
19,COCCCn1c(=O)/c(=C/c2ccccc2OC(C)C)s/c1=C(\C#N)C(=O)Nc1ccc(C(=O)O)cc1,12.6 µM (active)
20,Cc1ccc2c(=O)c(C(=O)c3ccc(Cl)cc3)cn(CC(=O)NC3CCCCC3)c2n1,inactive
21,O=C(NCc1ccccn1)[C@]1(C(F)(F)F)C[C@H](CCc2ccccc2)CCCO1,inactive
22,COc1ccc(Nc2ncc(C(=O)Nc3cc(C)ccc3OC)c3ccccc23)cc1,inactive
